For test [1], the system named is PRMT1 (protein arginine N-methyltransferase 1). Nature of the test: small molecules binding arginine methyltransferase PRMT1 – biochemical, small-molecule microarray, 635 nm fluorescence, primary screen (AID 1088).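 Also: binding of Prmt1 protein to compounds spotted on small-molecule microarray slides.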 Particulars: higher = more signal.
Test [2] in a line: growth effects on S. cerevisiae YJM789 – YJM789 clinical isolate, OD600, 24 h, basal, primary screen (AID 1089).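 Also: growth of clinical yeast isolate S. cerevisiae YJM 789 seeded 1000 cells per well; test concentration not given here.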 Particulars: higher = more signal, called active from +8 up or from −8 down.
The nature of test [3]: S. pombe growth modifiers, basal conditions – strain 972, OD600, 24 h, no modulator, primary screen (AID 1090).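 Also: basal condition with compound alone and no growth modifier present; test concentration not given here.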 Particulars: S. pombe 972 growth, higher = more signal, called active from +8 up or from −8 down.
A short description of test [4]: budding yeast growth modifiers under rapamycin – strain BY4716, OD600, 96 h, primary screen (AID 1091). Also: test concentration not given here. The note with it: S. cerevisiae BY4716 + rapamycin, higher = more signal, called active from +8 up or from −8 down.
For test [5], the target named is Torsin-1A-interacting protein 2 (Homo sapiens) (UniProt Q8NFQ8). Nature of the test: small molecules binding lysate-expressed LULL1 – cell lysate, human LULL1 lysate, 635/667 nm fluorescence, primary screen (AID 1092).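 Also: probe is lysate of COS7 cells overexpressing human LULL1; score merges per-feature 667 nm fluorescence with signal-to-noise.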 The note with it: small-molecule microarray, hLULL1 lysate binding, 635 nm fluorescence; higher = more signal.
The nature of test [6]: optical density change of DRC41 E. coli – strain DRC41, OD650, 24 h, E. coli filamentation project, primary screen (AID 1093).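 Also: MC1000 strain lacking acrAB efflux and sulA so SOS filamentation is blocked; test concentration not given here.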 Particulars: E. coli DRC41 growth, higher = more signal, called active from +8 up or from −8 down.
Test [7] in a line: probe aLefty2 binding to arrayed compounds – biochemical, biotinylated probe, 635/667 nm fluorescence, primary screen (AID 1094).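 Also: score merges spot fluorescence near 667 nm with spot signal-to-noise ratio.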 Particulars: small-molecule microarray, higher = more signal.
The test system of test [8] is Noggin (protein binding on small-molecule microarray). In words: small molecules binding Noggin protein – biochemical, 635/667 nm fluorescence, primary screen (AID 1095).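 Also: score merges 667 nm feature fluorescence with signal to noise over triplicate slides.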 Particulars: 635 nm fluorescence, higher = more signal.
Test [9] deals with Neurogenic locus notch homolog protein 3 (Homo sapiens) (UniProt Q9UM47). In words: small molecules binding NOTCH3 protein – biochemical, 635/667 nm fluorescence, primary screen (AID 1096). The note with it: small-molecule microarray, 635 nm fluorescence, higher = more signal.
The nature of test [10]: probe aEGFR binding to arrayed compounds – biochemical, biotinylated probe, 635/667 nm fluorescence, primary screen (AID 1097).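 Also: probe is a biotinylated anti-EGFR antibody binding compounds printed on slides; score combines fluorescence near 667 nm and signal to noise of each spot.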 The note with it: small-molecule microarray, higher = more signal.

Activity calls are given as the source filed them.

Neurogenic locus notch homolog protein 3 (Homo sapiens), sequence (Q9UM47 whole entry, looked up): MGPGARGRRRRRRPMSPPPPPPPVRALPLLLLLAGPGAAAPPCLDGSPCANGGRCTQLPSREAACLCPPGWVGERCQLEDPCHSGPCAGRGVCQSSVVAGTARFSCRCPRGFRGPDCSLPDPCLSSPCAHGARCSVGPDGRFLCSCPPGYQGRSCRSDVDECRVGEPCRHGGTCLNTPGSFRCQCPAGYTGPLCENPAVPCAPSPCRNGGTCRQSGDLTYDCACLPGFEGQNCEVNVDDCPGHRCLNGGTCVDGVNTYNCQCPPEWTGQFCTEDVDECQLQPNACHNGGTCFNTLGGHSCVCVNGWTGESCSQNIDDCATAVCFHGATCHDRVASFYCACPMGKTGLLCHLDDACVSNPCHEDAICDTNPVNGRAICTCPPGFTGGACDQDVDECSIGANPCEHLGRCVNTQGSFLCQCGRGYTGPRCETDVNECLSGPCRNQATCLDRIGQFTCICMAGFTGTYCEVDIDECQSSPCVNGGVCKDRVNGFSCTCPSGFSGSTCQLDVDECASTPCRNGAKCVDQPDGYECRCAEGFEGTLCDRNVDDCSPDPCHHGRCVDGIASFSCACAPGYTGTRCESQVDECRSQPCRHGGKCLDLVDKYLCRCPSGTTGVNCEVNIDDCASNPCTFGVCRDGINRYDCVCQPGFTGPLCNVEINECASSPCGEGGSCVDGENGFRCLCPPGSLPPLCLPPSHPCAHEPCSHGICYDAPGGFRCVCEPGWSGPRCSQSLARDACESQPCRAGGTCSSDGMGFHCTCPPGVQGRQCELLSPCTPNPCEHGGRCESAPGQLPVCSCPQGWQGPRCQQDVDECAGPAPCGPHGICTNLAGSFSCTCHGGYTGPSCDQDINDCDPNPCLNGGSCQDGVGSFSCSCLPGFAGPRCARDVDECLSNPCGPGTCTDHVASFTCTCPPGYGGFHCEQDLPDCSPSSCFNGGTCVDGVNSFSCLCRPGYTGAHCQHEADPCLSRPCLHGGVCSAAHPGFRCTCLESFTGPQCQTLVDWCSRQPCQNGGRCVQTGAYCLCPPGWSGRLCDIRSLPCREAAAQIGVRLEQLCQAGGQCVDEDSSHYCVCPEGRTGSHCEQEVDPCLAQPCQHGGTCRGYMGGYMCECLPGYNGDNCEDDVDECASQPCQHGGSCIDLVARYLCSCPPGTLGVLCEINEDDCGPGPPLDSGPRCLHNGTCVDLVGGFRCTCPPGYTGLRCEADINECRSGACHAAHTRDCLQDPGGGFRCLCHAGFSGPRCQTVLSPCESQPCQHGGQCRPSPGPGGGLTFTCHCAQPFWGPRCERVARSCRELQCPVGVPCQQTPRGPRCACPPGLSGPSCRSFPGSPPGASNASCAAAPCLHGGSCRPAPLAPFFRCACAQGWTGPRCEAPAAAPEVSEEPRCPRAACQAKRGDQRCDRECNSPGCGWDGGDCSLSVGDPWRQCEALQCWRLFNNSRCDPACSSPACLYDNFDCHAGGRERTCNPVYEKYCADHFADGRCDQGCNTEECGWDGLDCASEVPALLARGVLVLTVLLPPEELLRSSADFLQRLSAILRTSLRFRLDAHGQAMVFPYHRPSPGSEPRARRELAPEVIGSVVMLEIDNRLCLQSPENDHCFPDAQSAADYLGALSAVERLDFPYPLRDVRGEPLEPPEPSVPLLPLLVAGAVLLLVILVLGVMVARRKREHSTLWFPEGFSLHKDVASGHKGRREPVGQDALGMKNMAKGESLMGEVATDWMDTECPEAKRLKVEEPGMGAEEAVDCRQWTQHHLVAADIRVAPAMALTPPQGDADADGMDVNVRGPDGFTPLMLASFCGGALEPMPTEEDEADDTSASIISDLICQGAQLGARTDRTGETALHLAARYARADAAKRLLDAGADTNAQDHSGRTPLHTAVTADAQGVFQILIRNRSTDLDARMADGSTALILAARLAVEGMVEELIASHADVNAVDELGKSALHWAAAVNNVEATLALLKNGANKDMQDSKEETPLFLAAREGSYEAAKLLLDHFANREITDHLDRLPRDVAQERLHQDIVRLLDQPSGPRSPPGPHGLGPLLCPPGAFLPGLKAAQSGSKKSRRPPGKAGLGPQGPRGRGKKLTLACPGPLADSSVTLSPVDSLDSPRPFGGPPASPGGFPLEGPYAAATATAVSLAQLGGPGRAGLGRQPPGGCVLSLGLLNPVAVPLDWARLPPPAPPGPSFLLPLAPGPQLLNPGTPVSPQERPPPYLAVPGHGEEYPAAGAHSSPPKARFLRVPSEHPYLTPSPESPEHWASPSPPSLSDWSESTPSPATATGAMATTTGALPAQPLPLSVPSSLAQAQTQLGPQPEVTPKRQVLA
Torsin-1A-interacting protein 2 (Homo sapiens), sequence (Q8NFQ8 whole entry, looked up): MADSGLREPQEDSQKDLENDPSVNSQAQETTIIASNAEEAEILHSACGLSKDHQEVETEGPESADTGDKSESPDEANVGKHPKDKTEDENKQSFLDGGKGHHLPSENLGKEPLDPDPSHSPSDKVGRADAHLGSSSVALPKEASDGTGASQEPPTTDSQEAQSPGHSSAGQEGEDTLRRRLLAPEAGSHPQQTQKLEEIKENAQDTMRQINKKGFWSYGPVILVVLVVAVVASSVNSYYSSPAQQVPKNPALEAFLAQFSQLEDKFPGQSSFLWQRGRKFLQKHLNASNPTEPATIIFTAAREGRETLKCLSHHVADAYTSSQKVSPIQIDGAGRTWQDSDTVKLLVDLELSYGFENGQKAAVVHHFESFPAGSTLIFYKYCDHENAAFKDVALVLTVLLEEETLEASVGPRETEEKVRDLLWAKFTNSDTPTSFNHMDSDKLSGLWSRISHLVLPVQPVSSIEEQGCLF

In the case of `COc1ccccc1CN1C(=O)c2ccccc2[C@@]2(Cc3ccccc3N(C3CC3)C2=O)[C@@H]1c1ccc(CO)cc1`, the composite z-score was 0.0943 in test [1]; 0.861 in test [5]; -0.0699 in [7]; -0.2 in [8]; -0.473 in test [9]; -0.181 in test [10]. Further, the z-score in test [2] is -0.245 (inactive); in test [3], -0.384 (inactive); in [4], -2.24 (inactive); in test [6] it was -0.134 (inactive).
For `CCCC=C(CCC)[C@@H](NS(=O)(=O)c1cccc2cccnc12)c1ccc(C(=O)OC)cc1`, the composite z-score in [1] worked out at 0.763; in [5], 0.472; in test [7], 0.679; in test [8], 2.03; in test [9], 0.542; in test [10] it was 1.35. Moreover, the z-score was 0.797 (inactive) in test [2], -0.271 (inactive) in [3], 0.823 (inactive) in [4] and -0.376 (inactive) in test [6].
In the case of `CCCC=C(CCC)[C@@H](NS(=O)(=O)c1ccccc1)c1ccc(C(F)(F)F)cc1`, the composite z-score worked out at 1.39 in [1]; 3.47 in test [5]; 0.413 in test [7]; 0.554 in test [8]; 1.08 in [9]; 0.132 in test [10]. The z-score is 0.3 (inactive) in [2], 1.39 (inactive) in test [3], 12.1 (active) in [4] and -0.644 (inactive) in test [6].
Turning to `COC(=O)C(CC#Cc1ccc2c(c1)[C@]1(C(=O)N2)[C@H](c2ccc(OCCO)cc2)N2[C@H](c3ccccc3)[C@H](c3ccccc3)OC(=O)[C@H]2[C@@H]1C(=O)O)C(=O)OC`, the composite z-score was 1.53 in test [1]; 3.1 in test [5]; 0.607 in test [7]; 0.612 in test [8]; 0.822 in test [9]; 0.374 in [10]. The z-score is 2.49 (inactive) in test [2], -0.0363 (inactive) in test [3], -0.881 (inactive) in [4] and 1.95 (inactive) in [6].
With `C=C(COC)C(=O)CC[C@H](OC(=O)c1ccccc1-c1ccccc1C(=O)O)c1ccc(CO)o1`, the composite z-score in test [1] was 1.56; in test [5], 1.37; in [7], -0.216; in test [8], 0.757; in test [9], 0.391; in [10], -0.17. The z-score in [2] is -1.91 (inactive); in test [3], 0.436 (inactive); in test [4], 0.526 (inactive); in test [6] it was 0.229 (inactive).
Consider `CC(C)CNC(=O)[C@@]1(c2ccc([N+](=O)[O-])cc2)CC(=O)N(C(C)C)[C@@H]1c1ccc(CO)cc1`, for which the composite z-score in test [1] is 0.808; in [5] it was 2.03; in [7], -0.147; in test [8], -0.641; in test [9] it was -0.143; in [10] it was -0.13. Besides, the z-score in test [2] is -0.655 (inactive); in test [3], -0.182 (inactive); in test [4] it was -0.812 (inactive); in test [6], 0.738 (inactive).
Take `CCCC=C(CCC)[C@@H](NS(=O)(=O)CC)c1ccccc1`: the composite z-score came out at 1.17 in [1]; 2.57 in test [5]; 0.195 in [7]; 0.222 in test [8]; 1.16 in test [9]; 0.0093 in [10]. For the same molecule, the z-score was 0.472 (inactive) in [2], 1.22 (inactive) in test [3], 0.565 (inactive) in [4] and -0.66 (inactive) in test [6].
Turning to `C=CC[C@@]1(C(=O)NCC(O)CO)N=C(c2ccc(OCCCO)cc2)O[C@@H]1c1ccccc1` (stereo not given in full), the composite z-score in test [1] was 1.4; in [5] it was 3.12; in [7], 0.344; in test [8], 0.315; in test [9], 0.0815; in test [10], 0.168. Also, the z-score was -0.646 (inactive) in test [2], -1.17 (inactive) in [3], -1.12 (inactive) in test [4] and 0.727 (inactive) in test [6].
As for `CCOC(=O)C1=CC[C@@H](c2cccc(Br)c2)N(S(=O)(=O)c2ccc(C)cc2)[C@H]1c1ccc([N+](=O)[O-])cc1`, the composite z-score is 1.53 in test [1]; 2.96 in test [5]; -0.0615 in test [7]; 0.496 in test [8]; 1.15 in [9]; 0.254 in test [10]. For the same molecule, the z-score is -0.412 (inactive) in test [2], -5.06 (inactive) in test [3], 3.93 (inactive) in [4] and -0.3 (inactive) in [6].
With `COC(=O)[C@@]1(Cc2ccccc2)[C@H]2c3cc(C(=O)N4CCCC4)n(CCO)c3C[C@H]2CN1C(=O)c1ccccc1`, the composite z-score came out at 0.718 in [1]; 2.92 in test [5]; 1.35 in test [7]; 0.815 in test [8]; 0.946 in test [9]; 0.986 in [10]. For the same molecule, the z-score in test [2] was -0.598 (inactive); in test [3], 1.45 (inactive); in test [4] it was -1.88 (inactive); in test [6] it was -0.237 (inactive).
Turning to `O=C(O)[C@]1(CCS(=O)(=O)c2ccccc2)N=C(c2ccc(OCCCO)cc2)O[C@@H]1c1ccccc1`, the composite z-score is 0.464 in test [1]; 3.4 in [5]; 0.337 in test [7]; -0.116 in [8]; -0.687 in [9]; 0.0021 in [10]. Further, the z-score in test [2] was -0.15 (inactive); in test [3], -2.3 (inactive); in test [4] it was -0.961 (inactive); in [6] it was 0.0201 (inactive).
Consider `CO[C@H]1O[C@H](CO)[C@@H](OC(=O)Nc2ccc(C(F)(F)F)cc2)[C@H](OC(=O)Nc2ccccc2)[C@H]1OC(=O)Nc1ccccc1`, for which the composite z-score amounted to 1.53 in test [1]; 3.14 in test [5]; 0.158 in [7]; 0.896 in [8]; 1.04 in [9]; 0.172 in test [10]. The z-score in test [2] was 0.719 (inactive); in [3], -0.304 (inactive); in [4], 5.51 (inactive); in [6], -0.994 (inactive).
As for `O=C1N(Cc2ccccc2)c2ccccc2[C@H]2OC(c3ccc(OCCCO)cc3)=N[C@@]12CCS(=O)(=O)c1ccccc1`, the composite z-score is 1.54 in test [1]; 3.36 in test [5]; 0.0137 in test [7]; 1.75 in test [8]; 1.08 in test [9]; -0.0531 in test [10]. For the same molecule, the z-score is 1.19 (inactive) in test [2], 0.485 (inactive) in test [3], 8.14 (active) in test [4] and -0.81 (inactive) in [6].
For `C=C(CCCC)/C(=C/C[C@H](OC(=O)c1ccncc1)c1ccc(CO)o1)c1cc(C(=O)OC)ccc1OC`, the composite z-score is 1.56 in [1]; 2.12 in test [5]; 0.0123 in test [7]; 1 in [8]; 1.13 in [9]; -0.0056 in test [10]. Also, the z-score was -0.0643 (inactive) in [2], -1.65 (inactive) in [3], -0.57 (inactive) in [4] and 0.171 (inactive) in test [6].
As for `Cc1ccc(F)cc1S(=O)(=O)N[C@@H]1CCN(C(=O)c2ccc(OC(C)C)cc2)C1`, the composite z-score in test [1] came to 0.981; in [5], 1.03; in test [7], 0.0563; in test [8], 0.805; in [9], 1.13; in test [10] it was 0.0225. Also, the z-score is -0.654 (inactive) in test [2], -0.709 (inactive) in test [3], -0.966 (inactive) in test [4] and 0.845 (inactive) in test [6].
`CCCCC=C[C@@H](NC(=O)CCc1ccccc1)c1ccccc1`: the composite z-score is 0.887 in test [1]; 1.43 in test [5]; 0.138 in test [7]; 0.0567 in [8]; 1.12 in test [9]; 0.0184 in test [10]. Moreover, the z-score in test [2] was 0.174 (inactive); in test [3] it was -1.52 (inactive); in test [4], 2.19 (inactive); in test [6], -1.52 (inactive).
Regarding `C[C@]12C(=O)N(CCCO)[C@@H]3C(=O)N(c4ccc(Cl)cc4)CC=CC31O[C@@H]1/C=C\CCCOC(=O)C12` (stereo not given in full), the composite z-score was 0.868 in [1]; 3.16 in [5]; -0.262 in test [7]; -0.441 in test [8]; -0.123 in test [9]; -0.261 in test [10]. Moreover, the z-score in test [2] is -1.65 (inactive); in test [3] it was -1.51 (inactive); in test [4], -0.488 (inactive); in test [6] it was -0.298 (inactive).
Regarding `CC1CC/C=C\[C@H]2OC34C=CCN(Cc5ccccc5)C(=O)[C@H]3N(CCO)C(=O)[C@@H]4C2C(=O)O1` (stereo not given in full), the composite z-score in [1] is 0.205; in test [5] it was 1.27; in test [7], -0.0042; in [8], -0.585; in test [9], -0.127; in test [10] it was -0.113. Further, the z-score in test [2] was -0.404 (inactive); in test [3], -0.791 (inactive); in test [4], 0.285 (inactive); in test [6], 1.36 (inactive).

The values above are taken from PubChem BioAssay.
